Bioassay records deposited in PubChem BioAssay by National Center for Advancing Translational Sciences (NCATS).
Sampled rows, rich in hits. Any-hit rate of the full collection: about 19%.
HT1080 IDH1KD tx: kills HT-1080 cells with IDH1 knockdown | AID 686971 | actives 2% (n = 360,000) | HT-1080 IDH1 knockdown viability, ATP luminescence, 48 h | Potency, µM (doses to about 46.1 µM), inactives show at the top dose activity, negative = toxicity, actives largely listed as cytotoxic;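 further: potency means the concentration at half of the fitted maximal effect; 0% = DMSO wells and -100% = cell-free medium wells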
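Knockdown cells (IDH1KD HT-1080) received compounds 2 h after plating at 750 cells/well and were kept 48 h at 37 °C in 5% FBS RPMI. A CellTiter-Glo luminescence read gave % activity for curve fitting.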
IL1B secr inh: blocks inflammasome-driven IL-1 beta release; actives 4.7% (n = 360,000); THP-1 LPS/ATP IL-1B secretion, AlphaLISA, 16 h; stronger effect = lower value; activity change, % at 57.5 µM; AID 743279; in the data active means activity change below about -50%; inconclusive means mostly about -30% to -49%
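Secreted IL-1B measured by AlphaLISA bead assay after 16 h compound exposure of THP-1 cells; compounds (final up to 57.5 uM) added 1 h before LPS (250 ng/mL) and ATP (1.25 mM) stimulation; lower signal means less secretion.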
ELG1 DNA repair: inhibitors of ELG1-dependent DNA repair in HEK293T cells | HEK293T ELG1-luciferase reporter, luminescence, 16 h; DNA damage induced by 5-fluorouridine | Potency, µM (titrated, usually from 46.1 µM), for the others: at the top dose activity change, negative = inhibition, usual class: inhibitors | actives 2.3% (n = 330,000); further: potency means the concentration at half of the fitted maximal effect; nearly all actives have a fitted effect of over 55% in size
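HEK293T cells expressing luciferase-tagged ELG1 (2,000/well) received 5-Fluorouridine plus compound or DMSO for 16 hr at 37 °C. Luciferase was read by ONE-Glo luminescence after 30 min at room temperature.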
HT1080-NT tox: kills 2HG-producing HT-1080-NT fibrosarcoma cells; HT-1080-NT fibrosarcoma viability, CellTiter-Glo ATP luminescence, 48 h; AID 686970; Potency, µM (doses to about 46.1 µM), inactives show at the highest dose activity, negative = less viability, hits mostly cytotoxic; actives 1.6% (n = 360,000);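 further: NT is the 2HG producing partner of a matched IDH1 knockdown line; potency means the concentration at half of the fitted maximal effect; 0% = DMSO-treated cells and -100% = media-only wells without cells; nearly all actives have a fitted effect of over 55% in size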
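Toxicity toward the 2HG-producing NT line was scored as %Activity, normalised to DMSO and no-cell wells, from CellTiter-Glo luminescence after 48 hours' treatment.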
TDP1 cell noCPT: qHTS for Inhibitors of human tyrosyl-DNA phosphodiesterase 1 (TDP1): qHTS in cells in absence of CPT. DT40 Tdp1-/- hTDP1 cells, no CPT, ATP luminescence, 48 h. Potency, µM (titrated, usually from 46.2 µM), inactives show at the top dose activity change, negative = growth inhibition, actives largely listed as inhibitors. actives 15% (n = 420,000). AID 686978, 2013; further: potency means the concentration at half of the fitted maximal effect; nearly all actives have a fitted effect of over 55% in size
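DT40 Tdp1-/-;hTDP1 cells, no CPT (DMSO vehicle only), 400 cells/well; compounds pin-transferred; ≥48 hr, 37 °C; CellTiter-Glo 30 min RT dark, luminescence read.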
DT40 TDP1 CPT: DT40-hTDP1 cell growth loss with CPT. actives 12% (n = 420,000). Potency, µM (highest dose often 46.2 µM), inactives show top-dose activity change, negative = growth inhibition, actives largely listed as inhibitors. chicken DT40 Tdp1-/-;hTDP1 cells + 20 nM CPT, ATP luminescence, 48 h. AID 686979; further: potency means the concentration at half of the fitted maximal effect; nearly all actives have a fitted effect of over 55% in size
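Chicken DT40 Tdp1-/- cells complemented with human TDP1, 400 cells/well, exposed to compounds plus 20 nM camptothecin for at least 48 h at 37 C; viability read as ATP content by CellTiter-Glo luminescence.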
Starred values were filed as active, the others as inactive; i = inactive; ? = inconclusive; . = not tested or not shown; [ ] = another dose, or the depositor's remark. Unless noted, the call rests on the fitted dose curve; in most records, active means well fitted curve in the direction sought with a large enough effect; inconclusive means small, poorly fitted or top-dose-only effect, or another doubt; inactive means no such curve, though single readings can be large; an effect the other way counts as inactive or inconclusive. Unless noted, on the % scale 0 is the no-effect control and ±100 the full control effect.

SMILES	HT1080 IDH1KD tx	IL1B secr inh	ELG1 DNA repair	HT1080-NT tox	TDP1 cell noCPT	DT40 TDP1 CPT
O=C(COc1ccccc1C(=O)O)Nc1nc2ccc([N+](=O)[O-])cc2s1	-1%	-26	-6%	-8%	-23%	?
CCOC(=O)N1CCN(C(=O)CN2C(=O)NC(c3ccccc3)(c3ccccc3)C2=O)CC1	-16%	24	-13%	-16%	-21%	9%
O=C(CN1CCN(S(=O)(=O)N2CCCCCC2)CC1)Nc1ccc(Br)cc1	-2%	-27	?	-4%	?	?
O=C(COC(=O)/C=C/c1ccccc1[N+](=O)[O-])NC1CCS(=O)(=O)C1 (stereo not given)	1%	-11	2%	12%	2%	10%
COc1ccc(C(=O)Nc2cc(C(C)=O)c(C)oc2=O)cc1	18%	-10	?	15%	?	-10%
O=C(CC1CCCC1)N1CCN(S(=O)(=O)c2cccc(Br)c2)CC1	3%	9	.	6%	?	18µM*
CCOC(=O)C1=C(CS(=O)(=O)c2ccc(Br)cc2)NC(=O)NC1c1ccccc1 (stereo not given)	.	.	.	.	?	21µM*
O=C(CCNS(=O)(=O)c1ccc2c(c1)CCN2C(=O)C1CC1)N1CCN(c2cccc(Cl)c2)CC1	.	.	.	.	9.2µM*	5.8µM*
NC(=O)C1CCN(C(=O)CCSCc2ccc(Cl)c(Cl)c2)CC1	-5%	-3	-1%	3%	-20%	7%
Brc1ccc[n+](CCC2CCCCC2)c1	.	.	.	.	10µM*	?
Cc1cc(C)c(Cn2c3ccccc3c3cnn(CC(=O)N4CCCCC4)c(=O)c32)c(C)c1	.	.	.	.	-23%	-23%
CC1=Nc2ccccc2N=C(NC(=O)c2ccccc2)C1c1ccccc1 (stereo not given)	3%	?	?	0%	?	-26%
COc1cccc(CNC(=O)Cn2c(=O)oc3cc(S(=O)(=O)N4CCC(C)CC4)ccc32)c1	.	.	.	.	5.2µM*	7.3µM*
Cc1c(C(=O)NCCCN2CCCCC2)oc2ccc3c(c12)C(O)CC1(CCCCC1)O3 (stereo not given)	3%	-4	8%	2%	16µM*	?
N#CCC(=O)Nc1ccc(C(=O)NCCc2c[nH]c3ccccc23)cc1	2%	12	?	0%	-21%	2%
Cn1c(N)c(C(=O)COC(=O)c2ccc(-c3ccccc3)cc2)c(=O)n(C)c1=O	4%	19	23µM*	12%	?	?
COc1cccc(/C=N/NC(=O)Cn2nc(C)c([N+](=O)[O-])c2C)c1O	18µM*	53	-2%	?	5.8µM*	5.8µM*
CC1(C(=O)NS(=O)(=O)c2ccc(Cl)s2)CCN1C(=O)C1(c2ccc(Cl)cc2)CCC1 (stereo not given)	-17%	-17	.	?	-23%	-4%
O=C1CN(C(=O)c2c(F)cccc2F)C(c2ccccc2)c2cc(Br)ccc2N1 (stereo not given)	?	-19	3%	?	?	?
Cc1ccc(C(=O)O)cc1NS(=O)(=O)c1ccc2c(c1)oc(=O)n2C	5%	27	2%	15%	-3%	-2%
CCOc1ccc(Cn2c(CNS(=O)(=O)c3ccc(Cl)s3)nc3cccnc32)cc1	.	.	.	.	?	18µM*
COc1ccc(NC(=O)CSc2nnc(C)s2)cc1S(=O)(=O)N1CCOCC1	-3%	-10	1%	-3%	5%	-6%
Cc1cccc(-n2ncc3c(N4CCC(C)CC4)ncnc32)c1	1%	?	?	4%	?	?
COC(=O)CSc1nc(N)c2c3c(sc2n1)C(c1ccccc1)SC(c1ccccc1)C3 (stereo not given)	?	-100*	-8%	?	2.6µM*	4.1µM*
Cc1ccc(NC(=O)CCC(=O)N/N=C/c2ccc([N+](=O)[O-])o2)cc1C	-1%	9	?	?	?	?
SMILES	HT1080 IDH1KD tx	IL1B secr inh	ELG1 DNA repair	HT1080-NT tox	TDP1 cell noCPT	DT40 TDP1 CPT
CCCCCC(CC(=O)O)C(=O)O (stereo not given)	.	.	.	.	1%	-6%
O=C(O)CC(c1ccccc1)c1ccccc1	-13%	16	-14%	2%	-36%	-5%
O=C(CCNS(=O)(=O)c1ccccc1F)NC1CCCCCC1	0%	15	?	5%[9.24 µM]	19%	-4%
Cc1cc(Nc2cccc(Cl)c2)nc2ccc(NC(=O)c3cccc(N(C)C)c3)cc12	.	.	.	.	7.3µM*	13µM*
CC(C)(C)S(=O)N1Cc2ccc(CO)cc2[C@@H]1CCO (stereo not given in full)	10%	3	.	1%	-4%	?
COc1cccc(-c2ccc(C3=CC(=O)CC(C)(C)C3=O)cc2)c1OC	-1%	-4	.	2%	21µM*	?
COc1ccc2cc(C(=O)C3CCCN(C(=O)CSc4nnc(C)o4)C3)ccc2c1 (stereo not given)	?	-22	?	-46%	21µM*	18µM*
C[C@H]1CCC(=O)N([C@H](CN=[N+]=[N-])Cc2ccccc2)CC1	-3%	-5	-5%	0%	?	-9%
CCc1cc(-c2nnn(-c3cc(C(C)C)ccc3C)c2CC)ccc1-c1cn(CCc2c[nH]c3ccccc23)nn1	?	-6	.	-15%	?	23µM*
CCOc1ccccc1C1CC(=O)Nc2cc(OC)c(OC)c(OC)c21 (stereo not given)	13%	5	?	8%	?	?
COc1ccccc1NC(=O)c1ccc(-c2nn(C)c(=O)c3ccccc23)cc1	1%	-56*	?	-3%	21µM*	?
CN(C(=O)c1cccc(NC(=O)Cc2cccc(NC(=O)C3CCCN(C(=O)CCc4ccccc4)C3)c2)c1)C1CCC1 (stereo not given)	-8%	-18	.	-12%	21µM*	?
CCNC(=O)COC(=O)c1cccc(Br)c1	16%	0	?	-2%	-5%	-17%
CCCS(=O)(=O)c1nc(S(=O)(=O)c2ccc(C)cc2)c(NCC(C)C)s1	.	.	.	.	21µM*	?
O=C(C1CCCN(S(=O)(=O)c2ccc(Br)cc2)C1)N1CCOCC1 (stereo not given)	1%	i	-1%	-1%	?	?
CC(C)C(=O)N1CCN(c2ccccc2NC(=O)COc2ccccc2)CC1	3%	-19	?	-8%	?	?
COc1ccc(C(=O)N[C@H](C(=O)Nc2cccc(S(=O)(=O)N3CCOCC3)c2)C(C)C)cc1	-5%	?	.	-3%	18µM*	-28%
O=C1N(Cc2cccc(Cl)c2)C[C@@H]2C[C@@H](c3c[nH]c4ccccc34)N3CCC[C@@]123	-18%	-20	-2%	?	15µM*	?
